Assay results as given in the supplement of paper PMC10849652.
Targets with a hit are over-represented here; the source holds about 7,900 in all. About 0.6% of all pairs of compound and target were hits.

compound: COc1cc2nc(-c3cc(F)ccc3O)nc(N[C@@H]3CNC[C@H]3C(C)(C)O)c2cc1OC; assay: log2 fold change, soluble protein after heating vs DMSO (PISA); higher = thermal stabilisation; K562 cells, 10 uM, 30 min; active = over 0.2 and 3.5 SD of the protein, either way, in both replicates (recomputed)
Method in brief: (§1)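 K562 cells (2×10^6 cells/mL) were treated with 10 μM compound for 30 min, and aliquots were heated for 3 min over 48°C-58°C. Pooled aliquots were extracted in PBS with 0.5% NP-40 at 4°C, and the supernatant after 21,000xg for 90 min was measured by TMTpro 16plex LC-MS/MS with channel sums equalised. Reported thermal stability, relative to control samples and from duplicates, is a log2 fold change.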

UniProt Q8NBI2, sequence (Q8NBI2 whole entry, looked up): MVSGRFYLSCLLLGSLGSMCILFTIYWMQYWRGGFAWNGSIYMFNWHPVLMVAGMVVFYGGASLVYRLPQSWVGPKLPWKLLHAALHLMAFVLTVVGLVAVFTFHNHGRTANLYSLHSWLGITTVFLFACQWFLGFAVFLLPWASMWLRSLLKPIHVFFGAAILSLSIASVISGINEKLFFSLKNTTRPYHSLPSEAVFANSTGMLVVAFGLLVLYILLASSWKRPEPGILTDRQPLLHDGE
UniProt O43432, sequence (O43432 whole entry, looked up): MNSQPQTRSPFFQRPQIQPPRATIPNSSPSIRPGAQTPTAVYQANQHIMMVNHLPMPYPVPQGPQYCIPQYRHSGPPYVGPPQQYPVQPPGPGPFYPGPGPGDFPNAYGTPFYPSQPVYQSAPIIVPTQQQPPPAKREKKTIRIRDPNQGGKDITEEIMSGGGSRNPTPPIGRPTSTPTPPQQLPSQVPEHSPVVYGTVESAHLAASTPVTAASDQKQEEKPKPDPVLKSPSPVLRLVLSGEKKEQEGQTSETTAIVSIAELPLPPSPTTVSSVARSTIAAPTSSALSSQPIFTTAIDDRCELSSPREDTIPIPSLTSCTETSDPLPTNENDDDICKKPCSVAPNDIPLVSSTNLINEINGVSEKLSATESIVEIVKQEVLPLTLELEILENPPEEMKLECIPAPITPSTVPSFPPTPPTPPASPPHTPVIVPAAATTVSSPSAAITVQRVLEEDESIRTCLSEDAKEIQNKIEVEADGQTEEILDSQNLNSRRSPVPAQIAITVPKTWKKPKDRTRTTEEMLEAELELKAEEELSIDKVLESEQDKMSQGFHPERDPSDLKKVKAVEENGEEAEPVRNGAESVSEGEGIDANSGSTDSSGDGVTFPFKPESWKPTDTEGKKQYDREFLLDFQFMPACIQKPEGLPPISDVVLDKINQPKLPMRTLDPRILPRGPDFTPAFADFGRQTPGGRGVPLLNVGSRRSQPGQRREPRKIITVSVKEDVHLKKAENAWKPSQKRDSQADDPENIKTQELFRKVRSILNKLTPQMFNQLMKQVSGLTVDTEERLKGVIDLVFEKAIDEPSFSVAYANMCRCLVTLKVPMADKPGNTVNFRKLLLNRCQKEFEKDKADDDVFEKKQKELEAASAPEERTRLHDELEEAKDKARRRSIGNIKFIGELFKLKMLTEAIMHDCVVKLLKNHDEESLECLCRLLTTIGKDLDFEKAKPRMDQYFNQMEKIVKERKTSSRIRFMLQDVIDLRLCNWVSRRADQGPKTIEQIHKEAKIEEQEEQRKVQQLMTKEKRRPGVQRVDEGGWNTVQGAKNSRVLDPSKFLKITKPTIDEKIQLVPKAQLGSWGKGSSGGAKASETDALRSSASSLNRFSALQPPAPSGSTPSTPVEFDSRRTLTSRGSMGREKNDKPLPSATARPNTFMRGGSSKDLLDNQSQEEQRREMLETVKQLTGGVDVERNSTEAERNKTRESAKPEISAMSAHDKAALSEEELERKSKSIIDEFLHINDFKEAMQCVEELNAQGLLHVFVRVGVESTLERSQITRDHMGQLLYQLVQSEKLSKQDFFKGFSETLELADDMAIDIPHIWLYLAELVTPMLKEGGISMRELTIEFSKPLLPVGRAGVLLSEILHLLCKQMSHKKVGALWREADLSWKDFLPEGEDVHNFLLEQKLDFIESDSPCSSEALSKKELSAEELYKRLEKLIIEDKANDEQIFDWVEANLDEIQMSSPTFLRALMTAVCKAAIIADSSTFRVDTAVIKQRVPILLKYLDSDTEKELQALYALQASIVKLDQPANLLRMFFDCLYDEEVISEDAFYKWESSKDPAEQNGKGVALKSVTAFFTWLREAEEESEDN
UniProt Q8N3D4, sequence (Q8N3D4 whole entry, looked up): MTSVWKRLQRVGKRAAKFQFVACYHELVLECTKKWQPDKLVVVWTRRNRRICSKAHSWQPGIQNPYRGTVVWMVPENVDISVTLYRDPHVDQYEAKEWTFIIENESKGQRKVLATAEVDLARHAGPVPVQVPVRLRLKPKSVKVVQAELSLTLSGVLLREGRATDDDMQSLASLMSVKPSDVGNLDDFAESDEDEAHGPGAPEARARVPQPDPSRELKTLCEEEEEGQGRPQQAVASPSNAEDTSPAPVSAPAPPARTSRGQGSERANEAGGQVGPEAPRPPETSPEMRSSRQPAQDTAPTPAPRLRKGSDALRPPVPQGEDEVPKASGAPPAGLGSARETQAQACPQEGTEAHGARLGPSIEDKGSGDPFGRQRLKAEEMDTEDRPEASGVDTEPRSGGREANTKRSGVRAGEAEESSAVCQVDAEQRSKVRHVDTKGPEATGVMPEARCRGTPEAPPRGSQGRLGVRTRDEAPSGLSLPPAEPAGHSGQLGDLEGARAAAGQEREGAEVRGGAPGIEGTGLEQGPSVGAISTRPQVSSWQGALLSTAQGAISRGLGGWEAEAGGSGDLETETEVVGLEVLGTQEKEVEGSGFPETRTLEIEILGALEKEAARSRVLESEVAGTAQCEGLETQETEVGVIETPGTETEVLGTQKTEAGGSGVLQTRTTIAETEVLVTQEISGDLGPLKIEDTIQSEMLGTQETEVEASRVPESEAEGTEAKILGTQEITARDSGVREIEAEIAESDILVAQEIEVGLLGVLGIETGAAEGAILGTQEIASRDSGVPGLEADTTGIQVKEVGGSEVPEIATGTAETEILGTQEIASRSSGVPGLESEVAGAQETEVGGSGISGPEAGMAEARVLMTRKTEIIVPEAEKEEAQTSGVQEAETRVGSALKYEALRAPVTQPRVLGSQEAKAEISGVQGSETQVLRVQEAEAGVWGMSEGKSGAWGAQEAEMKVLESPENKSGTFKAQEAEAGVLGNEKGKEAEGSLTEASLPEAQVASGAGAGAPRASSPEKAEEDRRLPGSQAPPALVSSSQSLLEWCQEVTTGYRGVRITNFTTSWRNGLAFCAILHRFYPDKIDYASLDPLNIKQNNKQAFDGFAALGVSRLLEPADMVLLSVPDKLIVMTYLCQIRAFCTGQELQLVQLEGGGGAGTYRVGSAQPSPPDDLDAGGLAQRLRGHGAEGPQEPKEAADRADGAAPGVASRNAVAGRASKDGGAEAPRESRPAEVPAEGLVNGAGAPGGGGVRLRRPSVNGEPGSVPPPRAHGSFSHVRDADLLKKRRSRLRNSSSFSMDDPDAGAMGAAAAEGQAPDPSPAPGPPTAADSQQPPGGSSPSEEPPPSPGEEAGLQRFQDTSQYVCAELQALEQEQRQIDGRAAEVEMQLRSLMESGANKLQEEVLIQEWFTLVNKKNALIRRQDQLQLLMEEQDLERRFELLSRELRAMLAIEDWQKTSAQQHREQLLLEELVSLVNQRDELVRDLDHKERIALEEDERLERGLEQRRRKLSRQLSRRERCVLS
UniProt Q8N128, sequence (Q8N128 whole entry, looked up): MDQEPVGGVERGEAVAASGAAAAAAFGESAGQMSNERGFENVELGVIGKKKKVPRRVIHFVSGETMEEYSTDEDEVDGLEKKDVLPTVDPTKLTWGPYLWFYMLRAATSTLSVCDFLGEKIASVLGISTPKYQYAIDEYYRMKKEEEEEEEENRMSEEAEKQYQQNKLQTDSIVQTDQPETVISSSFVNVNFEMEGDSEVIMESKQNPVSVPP
UniProt Q9C073, sequence (Q9C073 whole entry, looked up): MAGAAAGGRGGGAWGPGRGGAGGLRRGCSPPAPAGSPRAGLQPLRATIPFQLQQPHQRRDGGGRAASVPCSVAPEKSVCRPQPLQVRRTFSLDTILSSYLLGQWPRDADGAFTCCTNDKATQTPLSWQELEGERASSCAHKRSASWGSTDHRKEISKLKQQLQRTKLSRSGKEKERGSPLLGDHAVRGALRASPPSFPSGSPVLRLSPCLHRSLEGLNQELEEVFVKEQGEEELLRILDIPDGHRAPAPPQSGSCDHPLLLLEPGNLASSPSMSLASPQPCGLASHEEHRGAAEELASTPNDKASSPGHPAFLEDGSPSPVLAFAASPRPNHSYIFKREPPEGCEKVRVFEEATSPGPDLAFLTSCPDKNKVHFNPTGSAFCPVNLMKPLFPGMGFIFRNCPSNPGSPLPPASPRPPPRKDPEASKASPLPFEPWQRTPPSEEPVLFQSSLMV
UniProt Q9BPY3, sequence (Q9BPY3 whole entry, looked up): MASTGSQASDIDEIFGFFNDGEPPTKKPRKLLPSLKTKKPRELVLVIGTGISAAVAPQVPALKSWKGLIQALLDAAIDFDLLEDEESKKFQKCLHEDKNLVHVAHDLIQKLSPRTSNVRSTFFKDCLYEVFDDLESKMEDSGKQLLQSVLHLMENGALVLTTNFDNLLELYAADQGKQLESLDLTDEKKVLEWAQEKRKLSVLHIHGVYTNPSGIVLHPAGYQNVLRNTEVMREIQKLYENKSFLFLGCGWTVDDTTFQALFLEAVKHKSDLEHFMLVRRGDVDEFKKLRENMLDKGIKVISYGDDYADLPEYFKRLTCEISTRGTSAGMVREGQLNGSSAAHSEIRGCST
UniProt P11182, sequence (P11182 whole entry, looked up): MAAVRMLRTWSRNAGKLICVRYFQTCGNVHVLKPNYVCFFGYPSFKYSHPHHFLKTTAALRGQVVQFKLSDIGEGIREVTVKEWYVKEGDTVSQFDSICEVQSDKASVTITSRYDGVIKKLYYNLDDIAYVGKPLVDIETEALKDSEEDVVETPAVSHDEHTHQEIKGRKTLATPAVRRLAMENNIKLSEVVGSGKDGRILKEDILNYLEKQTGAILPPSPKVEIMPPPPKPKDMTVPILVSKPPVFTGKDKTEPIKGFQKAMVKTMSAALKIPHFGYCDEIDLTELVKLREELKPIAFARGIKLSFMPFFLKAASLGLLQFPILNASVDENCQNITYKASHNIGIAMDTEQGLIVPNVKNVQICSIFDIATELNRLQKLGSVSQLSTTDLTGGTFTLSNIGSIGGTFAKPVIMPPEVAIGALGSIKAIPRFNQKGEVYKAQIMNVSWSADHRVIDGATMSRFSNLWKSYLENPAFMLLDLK
UniProt Q6P3W2, sequence (Q6P3W2 whole entry, looked up): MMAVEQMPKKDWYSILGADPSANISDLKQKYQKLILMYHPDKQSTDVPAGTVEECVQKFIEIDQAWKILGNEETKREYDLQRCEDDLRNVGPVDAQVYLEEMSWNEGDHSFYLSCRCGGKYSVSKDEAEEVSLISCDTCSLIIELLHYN

Row | Target | log2 fold change
1 | DYNC1I2 isoform 2 (UniProt Q13409) | 0.06 (inactive)
2 | EZH2 isoform 2 (UniProt Q15910) | -0.129 (inactive)
3 | EHBP1L1 (UniProt Q8N3D4) | 0.119 (inactive)
4 | DDX5 (UniProt P17844) | 0.088 (inactive)
5 | FAM177A1 isoform 2 (UniProt Q8N128) | -0.291 (active)
6 | EXOC4 (UniProt Q96A65) | 0.164 (inactive)
7 | E2F4 (UniProt Q16254) | -0.098 (inactive)
8 | DSN1 (UniProt Q9H410) | -0.017 (inactive)
9 | CWF19L2 (UniProt Q2TBE0) | 0.062 (inactive)
10 | DDOST (UniProt P39656) | 0.003 (inactive)
11 | DUS3L (UniProt Q96G46) | 0.01 (inactive)
12 | EFL1 (UniProt Q7Z2Z2) | 0.042 (inactive)
13 | EEF1A1 (UniProt P68104) | -0.216 (inactive)
14 | FAM207A (UniProt Q9NSI2) | 0.108 (inactive)
15 | DPP8 (UniProt Q6V1X1) | 0.041 (inactive)
16 | DBT (UniProt P11182) | -0.006 (inactive)
17 | FAM241A (UniProt Q8N8J7) | 0.042 (inactive)

Row | Target | log2 fold change
18 | CYB561A3 isoform 2 (UniProt Q8NBI2) | 0.023 (inactive)
19 | FAM193B (UniProt Q96PV7) | 0.112 (inactive)
20 | FAM117A (UniProt Q9C073) | -0.059 (inactive)
21 | EHD2 (UniProt Q9NZN4) | 0.092 (inactive)
22 | DAXX (UniProt Q9UER7) | 0.283 (inactive)
23 | CTNNB1 (UniProt P35222) | 0.072 (inactive)
24 | EIF4G3 isoform 3 (UniProt O43432) | -0.01 (inactive)
25 | DCP2 (UniProt Q8IU60) | 0.075 (inactive)
26 | EIF2AK1 (UniProt Q9BQI3) | 0.01 (inactive)
27 | FAF2 (UniProt Q96CS3) | -0.011 (inactive)
28 | ELF1 (UniProt P32519) | -0.297 (inactive)
29 | DNAJC24 (UniProt Q6P3W2) | -0.111 (inactive)
30 | EXOSC10 (UniProt Q01780) | 0.387 (inactive)
31 | DNAH5 (UniProt Q8TE73) | -0.042 (inactive)
32 | FAM118B (UniProt Q9BPY3) | 0.017 (inactive)
33 | ELAC1 (UniProt Q9H777) | 0.06 (inactive)
34 | EIF4E2 (UniProt O60573) | -0.043 (inactive)

compound: COc1cc2ncnc(Nc3ccc(F)c(Cl)c3)c2cc1OCCCN1CCOCC1 [gefitinib]; assay: as above
Method in brief: as §1

Row | Target | log2 fold change
35 | EHBP1L1 (UniProt Q8N3D4) | -0.009 (inactive)
36 | DDX5 (UniProt P17844) | 0.031 (inactive)
37 | FAM177A1 isoform 2 (UniProt Q8N128) | 0.031 (inactive)
38 | EXOC4 (UniProt Q96A65) | 0.002 (inactive)
39 | E2F4 (UniProt Q16254) | 0.003 (inactive)
40 | DNAH10 (UniProt Q8IVF4) | -0.04 (inactive)
41 | DSN1 (UniProt Q9H410) | 0.113 (inactive)
42 | DNM2 isoform 4 (UniProt P50570) | -0.013 (inactive)
43 | DDOST (UniProt P39656) | -0.019 (inactive)
44 | DUS3L (UniProt Q96G46) | 0.02 (inactive)
45 | EFL1 (UniProt Q7Z2Z2) | 0.019 (inactive)
46 | EEF1A1 (UniProt P68104) | -0.029 (inactive)
47 | FAM207A (UniProt Q9NSI2) | -0.124 (inactive)
48 | DPP8 (UniProt Q6V1X1) | 0.042 (inactive)
49 | DDX27 (UniProt Q96GQ7) | 0.044 (inactive)
50 | DBT (UniProt P11182) | -0.021 (inactive)

Row | Target | log2 fold change
51 | FAM241A (UniProt Q8N8J7) | 0.044 (inactive)
52 | CYB561A3 isoform 2 (UniProt Q8NBI2) | -0.06 (inactive)
53 | FAM117A (UniProt Q9C073) | -0.004 (inactive)
54 | EHD2 (UniProt Q9NZN4) | -0.034 (inactive)
55 | DAXX (UniProt Q9UER7) | -0.125 (inactive)
56 | DHRS13 (UniProt Q6UX07) | 0.081 (inactive)
57 | CTNNB1 (UniProt P35222) | -0.001 (inactive)
58 | DOCK8 (UniProt Q8NF50) | 0.006 (inactive)
59 | EIF4G3 isoform 3 (UniProt O43432) | 0.032 (inactive)
60 | FAF2 (UniProt Q96CS3) | 0.056 (inactive)
61 | ELF1 (UniProt P32519) | 0.01 (inactive)
62 | DNAJC24 (UniProt Q6P3W2) | 0.018 (inactive)
63 | DNAH5 (UniProt Q8TE73) | 0.046 (inactive)
64 | FAM118B (UniProt Q9BPY3) | 0.031 (inactive)
65 | ELAC1 (UniProt Q9H777) | 0.112 (inactive)
66 | EIF4E2 (UniProt O60573) | 0.043 (inactive)

compound: COc1cccc2cc(-c3nc([C@H]4CC[C@H](C(=O)O)CC4)n4ncnc(N)c34)[nH]c12; assay: as above
Method in brief: as §1

Row | Target | log2 fold change
67 | DYNC1I2 isoform 2 (UniProt Q13409) | 0.051 (inactive)
68 | EZH2 isoform 2 (UniProt Q15910) | -0.144 (inactive)
69 | EHBP1L1 (UniProt Q8N3D4) | -0.026 (inactive)
70 | DDX5 (UniProt P17844) | 0.004 (inactive)
71 | FAM177A1 isoform 2 (UniProt Q8N128) | -0.029 (inactive)
72 | EXOC4 (UniProt Q96A65) | -0.086 (inactive)
73 | E2F4 (UniProt Q16254) | 0.059 (inactive)
74 | DNAH10 (UniProt Q8IVF4) | 0.007 (inactive)
75 | DSN1 (UniProt Q9H410) | -0.23 (inactive)
76 | DNM2 isoform 4 (UniProt P50570) | -0.272 (inactive)
77 | DDOST (UniProt P39656) | 0.012 (inactive)
78 | DUS3L (UniProt Q96G46) | 0.035 (inactive)
79 | EFL1 (UniProt Q7Z2Z2) | 0.033 (inactive)
80 | EEF1A1 (UniProt P68104) | -0.034 (inactive)
81 | FAM207A (UniProt Q9NSI2) | -0.146 (inactive)
82 | DPP8 (UniProt Q6V1X1) | 0.037 (inactive)
83 | DDX27 (UniProt Q96GQ7) | -0.138 (inactive)

Row | Target | log2 fold change
84 | DBT (UniProt P11182) | 0.039 (inactive)
85 | FAM241A (UniProt Q8N8J7) | -0.006 (inactive)
86 | CYB561A3 isoform 2 (UniProt Q8NBI2) | 0.088 (inactive)
87 | FAM117A (UniProt Q9C073) | 0.024 (inactive)
88 | EHD2 (UniProt Q9NZN4) | 0.055 (inactive)
89 | DHRS13 (UniProt Q6UX07) | -0.002 (inactive)
90 | CTNNB1 (UniProt P35222) | 0.054 (inactive)
91 | DOCK8 (UniProt Q8NF50) | -0.428 (inactive)
92 | EIF4G3 isoform 3 (UniProt O43432) | -0.32 (inactive)
93 | EIF2AK1 (UniProt Q9BQI3) | -0.089 (inactive)
94 | FAF2 (UniProt Q96CS3) | 0.009 (inactive)
95 | DNAJC24 (UniProt Q6P3W2) | -0.112 (inactive)
96 | EXOSC10 (UniProt Q01780) | 0.1 (inactive)
97 | DNAH5 (UniProt Q8TE73) | 0.058 (inactive)
98 | FAM118B (UniProt Q9BPY3) | 0.129 (inactive)
99 | EIF4E2 (UniProt O60573) | -0.251 (inactive)
